Laboratory results: PubChem BioAssay AID588676 (Johns Hopkins Ion Channel Center, 2011)
The campaign covered roughly 310,000 compounds. About 3,900 (1.3%) were called active.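 Rule for the calls: active = calcium-response B-score plate-corrected more than 3 library SD below zero, starting fluorescence within 5 deviations, no agonist response on first addition; inactive = the rest.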 Shown is part of a subset that was picked to be rich in actives.

biological target: Mas-related G-protein coupled receptor member X1 (Homo sapiens) (UniProt Q96LB2); test: antagonists of human MrgX1 receptor, primary screen, HEK293 cells, Fluo-4 calcium flux (AID 588676); conditions: Fluo-4, BAM8-22 antagonism, at 10 µM; hits give low values;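 for B-score: peak minus trough fluorescence over baseline after final BAM8-22 challenge near maximal dose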
Sequence (Q96LB2 whole entry, looked up): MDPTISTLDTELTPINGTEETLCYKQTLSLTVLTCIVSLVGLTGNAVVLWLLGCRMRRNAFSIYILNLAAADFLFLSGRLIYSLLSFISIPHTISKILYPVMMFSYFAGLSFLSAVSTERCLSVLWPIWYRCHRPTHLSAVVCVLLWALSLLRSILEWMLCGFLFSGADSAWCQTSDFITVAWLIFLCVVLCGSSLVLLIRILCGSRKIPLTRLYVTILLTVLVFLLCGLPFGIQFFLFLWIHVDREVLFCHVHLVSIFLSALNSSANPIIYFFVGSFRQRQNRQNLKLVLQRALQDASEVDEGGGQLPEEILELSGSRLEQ

Row | SMILES | B-score
1 | c1cc(-n2cnnn2)ccc1NC1=NCCC1 | -5.5 (active)
2 | Cc1nn(-c2ccccc2)c(C)c1NC(=O)COC(=O)c1cc(Cl)ccc1O | inactive
3 | COC(=O)c1ccc(NC(=O)CSc2nncn2-c2cccnc2)cc1 | inactive
4 | CCCCc1nc2ccccc2c(=O)n1NC(=O)c1c(O)c2cccc3c2n(c1=O)CC3 | inactive
5 | Cc1ccc(CNC(=O)CSc2nnc3c(n2)[nH]c2ccc(F)cc23)cc1 | -5.01 (active)
6 | COc1ccc(C(=O)Nc2c(N)nc(SCC(=O)Nc3ccc(C(C)=O)cc3)[nH]c2=O)cc1 | inactive
7 | Cc1ccc(S(=O)(=O)C(C#N)c2nc3ccccc3nc2N2CCCC2)cc1C (stereo not drawn) | -6.25 (active)
8 | O=C(COC(=O)c1cnccn1)Nc1cccc2ccccc12 | inactive
9 | CCOC(=O)c1cc(NC(=O)SCC(=O)O)c(C)nc1C | inactive
10 | Cc1cccc(OCC(O)Cn2c(N3CCCCC3)nc3c2c(=O)[nH]c(=O)n3C)c1 (stereo not drawn) | inactive
11 | O=C(COc1nsnc1N1CCOCC1)Nc1ccccc1Cl | inactive
12 | C=CCOc1cccc(C2C(C(=O)c3ccc(C)o3)=C(O)C(=O)N2c2nnc(C)s2)c1 (stereo not drawn) | -4.61 (active)
13 | CN(C)c1ccc(-n2cccc2/C=N/n2cnnc2)cc1 | inactive
14 | Cc1ccc(SCc2cc(=O)[nH]c(N3CCCCC3)n2)cc1 | inactive
15 | O=C(CSc1nnc(Cc2ccccc2)n1-c1ccccc1)N1CCOCC1 | inactive
16 | CCc1cc2c(NC3CCCC3)ncnc2s1 | inactive
17 | COc1cc2c(cc1OC)C(Nc1ccc(S(N)(=O)=O)cc1)=NC(C)(C)C2 | inactive
18 | Cn1cccc1Cc1nnc(SCC(=O)NCc2ccc3c(c2)OCO3)n1CCc1ccccc1 | inactive
19 | CN(C)S(=O)(=O)c1cccc(NC(=S)NCc2ccc3c(c2)OCO3)c1 | inactive
20 | CC(C)(C)c1ccc(/C=C2\Oc3c(ccc(O)c3CN3CCN(CCO)CC3)C2=O)cc1 | inactive
21 | Cc1cc(C)cc(NC(=S)NCc2ccc(F)cc2)c1 | inactive
22 | O=C(CSc1nc2ccc([N+](=O)[O-])cc2[nH]1)c1ccc(Cl)cc1 | inactive
23 | COc1cc2c(cc1O)C(SC)=NC(C)(C)C2 | -5.85 (active)
24 | CNC(=O)c1[nH]cnc1C(=O)N[C@@H](CC(C)C)C(=O)OC(C)(C)C | inactive
25 | O=S(=O)(Nc1ccccc1Cl)c1cccc2nsnc12 | inactive

Row | SMILES | B-score
26 | CCN(C(=O)CSc1nnnn1-c1ccccc1OC)C1CCS(=O)(=O)C1 (stereo not drawn) | inactive
27 | CC(NC(=O)c1ccccc1F)c1cccc2ccccc12 (stereo not drawn) | inactive
28 | CN(C)C(=O)N=NC(=O)N(C)C | inactive
29 | FC(F)(F)c1cc(-c2cccs2)nc(NCc2ccco2)n1 | -5.29 (active)
30 | CCCCCCCCCCCCN1C(=O)CSC1c1cccnc1 (stereo not drawn) | inactive
31 | Cc1ccc(S(=O)(=O)CCC(=O)OCC(=O)N(C)C2CCS(=O)(=O)C2)cc1 (stereo not drawn) | inactive
32 | CCc1ccc(Nc2n[n+](-c3ccccc3)c(-c3cccc(Cl)c3Cl)s2)cc1 | inactive
33 | CCc1nnc(NC(=O)c2cccc(S(=O)(=O)N(C)c3ccc(OC)cc3)c2)s1 | inactive
34 | C=CCOc1cccc(C2C(C(=O)c3ccc(C)o3)=C(O)C(=O)N2CCCn2ccnc2)c1 (stereo not drawn) | inactive
35 | O=C(O)c1ccc2c(c1)C(=O)N(NC(=O)c1ccc(O)cc1)C2=O | inactive
36 | O=C(NCc1ccccn1)c1ccc2nc(-c3ccco3)c(-c3ccco3)nc2c1 | inactive
37 | CCS(=O)(=O)c1ccc2c(c1)N(S(=O)(=O)c1ccccc1)CC(C(=O)O)O2 (stereo not drawn) | -4.74 (active)
38 | O=[N+]([O-])c1ccc(Oc2ccc(F)cc2Br)c2ccncc12 | inactive
39 | O=C(c1ccc(Oc2ccc(Cl)cc2)c([N+](=O)[O-])c1)N1CCCC1 | inactive
40 | CCOC(=O)c1sc(NC(=O)COc2ncnc3ccccc23)c(C(=O)OCC)c1C | inactive
41 | Cc1cnc(CN(C)C(=O)CC2C(=O)NCCN2Cc2cccc(F)c2F)[nH]1 (stereo not drawn) | inactive
42 | Cc1cccc(Nc2nc(-c3ccccc3)cs2)n1 | inactive
43 | COc1cccc(N(Cc2nnc3n2CCCCC3)C(=O)Nc2ccccc2F)c1 | inactive
44 | Cc1c(-c2ccccc2)cn2c1-c1ccc(C)n1CC2 | inactive
45 | COc1ccc(C(=S)Nc2ccccc2)cc1 | inactive
46 | Cc1cc(N2C(=O)C(O)=C(C(=O)c3ccc(C)o3)C2c2ccc(OCc3ccccc3)cc2)no1 (stereo not drawn) | inactive
47 | CCOC(=O)[C@H]1[C@H]2COc3ccc(OC)cc3[C@@H]2N2C(=O)c3ccc(F)cc3NC(=O)[C@@]12C | inactive
48 | O=C(NCCc1ccc(Cl)cc1)C1CC(=O)N(C2CCCCC2)C1 (stereo not drawn) | inactive
49 | O=C1CCC(C(=O)N2CCN(c3ccccc3Cl)CC2)CN1CC1CCCCC1 (stereo not drawn) | inactive
50 | O=C(C1CCN(Cc2ccc(Cl)cc2)CC1)N1CCN(Cc2ccc3c(c2)OCO3)CC1 | inactive

Row | SMILES | B-score
51 | CN(C)CCn1c(=S)[nH]c2ccc(Cl)cc2c1=O | -7.49 (active)
52 | CCN(CC)c1ccc(C(=O)NNC(=O)CCc2nc3ccccc3c(=O)[nH]2)cc1 | inactive
53 | Cc1ccc(S(=O)(=O)N2CCN(S(=O)(=O)N3CCOCC3)CC2)cc1 | inactive
54 | CCCCN(C1CCS(=O)(=O)C1)S(=O)(=O)c1ccc(C(C)C)cc1 (stereo not drawn) | inactive
55 | CC(C)(C)n1nc2c(c1NC(=O)c1ccc(S(=O)(=O)N3CCCC3)cc1)CS(=O)C2 (stereo not drawn) | -5.73 (active)
56 | COc1ccc(COC(=O)c2ccc(Cl)c(S(=O)(=O)N3CCOCC3)c2)cc1F | inactive
57 | Cc1ccc(CNC(=O)CCNS(=O)(=O)c2ccc(Br)s2)cc1 | inactive
58 | CN(CC(=O)Nc1ccccc1Cl)C(=O)COc1cccc2c1OC(C)(C)C2 | -5.16 (active)
59 | OCC1(Cc2ccccc2C(F)(F)F)CCN(Cc2cccc3cnccc23)CC1 | -7.22 (active)
60 | Cc1cc2nc(-c3ccc(NC(=O)c4cccnc4)cc3)oc2cc1C | inactive
61 | CC(C)CNC(=S)NC(=O)c1ccc(Cl)cc1 | inactive
62 | C/C(=N/NC(=O)CC(=O)N/N=C(\C)c1ccc([N+](=O)[O-])cc1)c1ccc([N+](=O)[O-])cc1 | inactive
63 | C=CC[n+]1c(-c2ccc(C)cc2)csc1NNC(=O)Nc1ccccc1 | inactive
64 | CCOc1ccc(S(=O)(=O)NCCC(=O)N2CCCCCCC2)cc1 | inactive
65 | O=C(NC1CCCC1)C(c1ccccn1)N(C(=O)c1csnn1)C1CCCC1 (stereo not drawn) | inactive
66 | COc1cccc(CNC(=O)C2CCN(S(=O)(=O)c3cccc4cccnc34)CC2)c1 | -4.66 (active)
67 | O=[N+]([O-])c1ccc(NCCCN2CCOCC2)c(Cl)c1 | inactive
68 | Cc1ccccc1OCC(=O)Nc1nnc(S(=O)(=O)N2CCCC2)s1 | inactive
69 | CC1(C)C(C=C(Cl)Cl)C1C(=O)NC(O)C(=O)c1ccccc1 (stereo not drawn) | inactive
70 | CCCn1c(=O)c2ccccc2n2c(SCC(=O)/C(C#N)=C(\C)N)nnc12 | -7.91 (active)
71 | CCOC(=O)c1nnn2c1nc(N1CCN(c3ccccc3)CC1)c1ccccc12 | inactive
72 | c1ccc(-c2cc3c(NCC4COc5ccccc5O4)ncnc3s2)cc1 (stereo not drawn) | inactive
73 | Cc1ccc(Nc2nc(-c3ccc(O)cc3O)cs2)nc1 | -4.59 (active)
